# Patent US11472855, “RNA-binding protein” (Panitch Schwarze Belisario & Nadel LLP)
# Assays:
# hPUF_MT(F856A) = hPUF_MT(F856A) (UniProt Q14671 SEQ:1-349, F856A); assay: EMSA; details: tags: MBP; label: Alexa680 at 5' and 3'; ssRNA
# hPUF_MT(F865A) = hPUF_MT(F865A) (UniProt Q14671 SEQ:1-349, F865A); assay: EMSA; smaller contribution than F856; details: tags: MBP; label: Alexa680 at 5' and 3'; ssRNA
# [1] = target: T1, hPUF_MT(R5:A_13R)(R5:A_13Y)2(R6:C_13Y)3; assay: EMSA; 13R about 10 times greater; details: label: Alexa680 at 5' and 3'; ssRNA
# T1 chain: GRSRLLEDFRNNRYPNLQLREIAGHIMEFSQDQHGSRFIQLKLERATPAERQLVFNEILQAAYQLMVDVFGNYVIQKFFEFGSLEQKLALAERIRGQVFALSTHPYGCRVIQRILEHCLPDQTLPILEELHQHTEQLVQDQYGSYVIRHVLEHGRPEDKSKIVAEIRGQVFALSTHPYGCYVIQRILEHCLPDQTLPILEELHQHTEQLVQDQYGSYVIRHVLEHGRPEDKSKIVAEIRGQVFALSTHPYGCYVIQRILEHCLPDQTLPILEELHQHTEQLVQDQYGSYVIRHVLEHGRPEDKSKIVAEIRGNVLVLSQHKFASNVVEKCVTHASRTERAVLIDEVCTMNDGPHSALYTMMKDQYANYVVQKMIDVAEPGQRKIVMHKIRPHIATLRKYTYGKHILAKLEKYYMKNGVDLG
Sequence,binding signal (hPUF_MT(F856A)),binding signal (hPUF_MT(F865A)),binding signal [1]
CCAGAAUUGUAUAUAUUCG,~0.1 fold of WT,~0.1 fold of WT,
CCAGAAUUGCACACAUAUUCG,,,~0.1 fold of 13R protein
